From PubChem BioAssay come the findings set out here.

Activity calls are given as the source filed them.

Assay [1] is described as follows: small molecules captured by biotinylated probe aFSTL3 – biochemical, small-molecule microarray, fluorescence 635/667, stem cell growth factor project, primary screen (AID 1064).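 Further: measures binding of the biotinylated anti-FSTL3 antibody to printed compounds.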 Conditions: higher = more signal.
Assay [2] is described as follows: binders from COS7 lysate, DM2A8 probe, primary screen, torsin A project, cell lysate, small-molecule microarray, fluorescence 635/667 (AID 1065). Conditions: higher = more signal, COS7 lysate expressing mutant human TOR1A.
Assay [3] in a line: small molecules captured by biotinylated probe aFGF2 – biochemical, small-molecule microarray, fluorescence 635/667, stem cell growth factor project, primary screen (AID 1067).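 Further: measures binding of biotinylated aFGF2 protein to printed compounds on slides; z-score merges feature fluorescence and signal-to-noise across triplicate slides.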 Conditions: higher = more signal.
A short description of assay [4]: small molecules captured by biotinylated probe aFGF10 – biochemical, small-molecule microarray, fluorescence 635/667, stem cell growth factor project, primary screen (AID 1071).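 Further: score merges 667 nm spot intensity and signal to noise from triplicate slides.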 To be noted: higher = more signal.
Assay [5] has as its target Neurogenic locus notch homolog protein 2 (Homo sapiens) (UniProt Q04721). Nature of the assay: small molecules binding Notch2 protein – biochemical, small-molecule microarray, 635 nm fluorescence, stem cell growth factors, primary screen (AID 1073). To be noted: higher = more signal.
For assay [6], the target named is Pro-neuregulin-1, membrane-bound isoform (Homo sapiens) (UniProt Q02297). Nature of the assay: small molecules binding neuregulin-1 protein – biochemical, small-molecule microarray, fluorescence 635/667, psychiatric disease protein project, primary screen (AID 1075).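 Further: score combines 667 nm spot fluorescence with signal to noise.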 Conditions: NRG1 binding, 635 nm fluorescence, higher = more signal.
Sequence of Pro-neuregulin-1, membrane-bound isoform (Homo sapiens) (Q02297 whole entry, looked up, the tested form may be a part, canonical isoform): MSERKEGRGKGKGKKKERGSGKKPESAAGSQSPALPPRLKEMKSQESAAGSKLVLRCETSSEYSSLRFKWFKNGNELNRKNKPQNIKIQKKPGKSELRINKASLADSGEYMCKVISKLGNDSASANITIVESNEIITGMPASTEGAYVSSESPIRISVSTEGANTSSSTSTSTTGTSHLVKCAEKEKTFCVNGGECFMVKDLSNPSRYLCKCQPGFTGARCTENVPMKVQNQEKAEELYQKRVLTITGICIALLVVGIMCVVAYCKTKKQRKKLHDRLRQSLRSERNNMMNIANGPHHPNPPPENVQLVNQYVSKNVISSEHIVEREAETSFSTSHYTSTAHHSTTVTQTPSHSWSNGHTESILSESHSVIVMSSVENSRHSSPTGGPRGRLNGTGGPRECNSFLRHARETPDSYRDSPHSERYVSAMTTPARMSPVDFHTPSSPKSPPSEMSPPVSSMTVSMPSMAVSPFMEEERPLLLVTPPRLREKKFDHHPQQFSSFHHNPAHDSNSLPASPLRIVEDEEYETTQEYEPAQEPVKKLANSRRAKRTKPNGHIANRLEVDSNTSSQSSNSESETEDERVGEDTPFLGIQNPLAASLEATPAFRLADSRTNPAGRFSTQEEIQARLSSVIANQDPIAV
The subject of assay [7] is Neuregulin-1 EGF-like domain. Description: small molecules binding NRG1 EGF domain – biochemical, small-molecule microarray, 635 nm fluorescence, primary screen (AID 1081).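 Further: binding of the protein to compounds printed on small-molecule microarray slides.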 To be noted: higher = more signal.
Assay [8] can be described thus: FRG1 expression reporter modulators in myotubes – cell-based, C2C12 myotubes, firefly/Renilla luciferase, luminescence, FRG1 inhibition for FSHD, primary screen (AID 1084). Conditions: FRG1 promoter luciferase, higher = more signal, called active from +8 up or from −8 down.
Assay [9] in a line: small molecules captured by biotinylated probe aFST – biochemical, small-molecule microarray, fluorescence 635/667, stem cell growth factor project, primary screen (AID 1086).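 Further: score merges 667 nm fluorescence with signal-to-noise of each printed compound spot.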 To be noted: higher = more signal.
A short description of assay [10]: binders of probe aHhip on microarray, primary screen, stem cell growth factor project, biochemical, small-molecule microarray, fluorescence 635/667 (AID 1087).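 Further: score merges spot fluorescence at 667nm with spot signal to noise ratio.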 Conditions: higher = more signal.
Assay [11] relates to PRMT1 (protein arginine N-methyltransferase 1). Nature of the assay: small molecules binding arginine methyltransferase PRMT1 – biochemical, small-molecule microarray, 635 nm fluorescence, primary screen (AID 1088).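 Further: binding of Prmt1 protein to compounds spotted on small-molecule microarray slides.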 Conditions: higher = more signal.
A short description of assay [12]: growth effects on S. cerevisiae YJM789 – YJM789 clinical isolate, OD600, 24 h, basal, primary screen (AID 1089).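 Further: growth of clinical yeast isolate S. cerevisiae YJM 789 seeded 1000 cells per well; test concentration not given here.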 Conditions: higher = more signal, called active from +8 up or from −8 down.
A short description of assay [13]: S. pombe growth modifiers, basal conditions – strain 972, OD600, 24 h, no modulator, primary screen (AID 1090).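 Further: basal condition with compound alone and no growth modifier present; test concentration not given here.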 To be noted: S. pombe 972 growth, higher = more signal, called active from +8 up or from −8 down.
Assay [14] is described as follows: budding yeast growth modifiers under rapamycin – strain BY4716, OD600, 96 h, primary screen (AID 1091). Further: test concentration not given here. Conditions: S. cerevisiae BY4716 + rapamycin, higher = more signal, called active from +8 up or from −8 down.
For assay [15], the target named is Torsin-1A-interacting protein 2 (Homo sapiens) (UniProt Q8NFQ8). Nature of the assay: small molecules binding lysate-expressed LULL1 – cell lysate, human LULL1 lysate, 635/667 nm fluorescence, primary screen (AID 1092).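 Further: score merges per-feature 667 nm fluorescence with signal-to-noise.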 Conditions: small-molecule microarray, hLULL1 lysate binding, 635 nm fluorescence; higher = more signal.
Sequence of Torsin-1A-interacting protein 2 (Homo sapiens) (Q8NFQ8 whole entry, looked up): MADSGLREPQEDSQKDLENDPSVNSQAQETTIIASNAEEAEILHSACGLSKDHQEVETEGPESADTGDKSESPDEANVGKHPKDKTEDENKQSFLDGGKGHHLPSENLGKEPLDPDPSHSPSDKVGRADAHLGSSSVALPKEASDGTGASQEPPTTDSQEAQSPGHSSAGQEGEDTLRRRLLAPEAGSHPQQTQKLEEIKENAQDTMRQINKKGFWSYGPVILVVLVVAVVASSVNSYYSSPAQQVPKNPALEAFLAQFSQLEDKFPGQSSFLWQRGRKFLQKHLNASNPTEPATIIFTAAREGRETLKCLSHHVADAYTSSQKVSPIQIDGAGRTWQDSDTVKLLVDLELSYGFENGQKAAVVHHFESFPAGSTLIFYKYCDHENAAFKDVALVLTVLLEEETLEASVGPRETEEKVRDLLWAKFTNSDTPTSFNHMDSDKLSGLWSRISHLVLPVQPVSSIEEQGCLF
Assay [16] can be described thus: optical density change of DRC41 E. coli – strain DRC41, OD650, 24 h, E. coli filamentation project, primary screen (AID 1093).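 Further: MC1000 strain lacking acrAB efflux and sulA so SOS filamentation is blocked; test concentration not given here.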 To be noted: E. coli DRC41 growth, higher = more signal, called active from +8 up or from −8 down.
Assay [17] can be described thus: probe aLefty2 binding to arrayed compounds – biochemical, biotinylated probe, 635/667 nm fluorescence, primary screen (AID 1094).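 Further: score merges spot fluorescence near 667 nm with spot signal-to-noise ratio.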 Conditions: small-molecule microarray, higher = more signal.
The test system of assay [18] is Noggin (protein binding on small-molecule microarray). Description: small molecules binding Noggin protein – biochemical, 635/667 nm fluorescence, primary screen (AID 1095).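 Further: score merges 667 nm feature fluorescence with signal to noise over triplicate slides.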 Conditions: 635 nm fluorescence, higher = more signal.
Assay [19] has as its target Neurogenic locus notch homolog protein 3 (Homo sapiens) (UniProt Q9UM47). Description: small molecules binding NOTCH3 protein – biochemical, 635/667 nm fluorescence, primary screen (AID 1096). To be noted: small-molecule microarray, 635 nm fluorescence, higher = more signal.
The nature of assay [20]: probe aEGFR binding to arrayed compounds – biochemical, biotinylated probe, 635/667 nm fluorescence, primary screen (AID 1097).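 Further: probe is a biotinylated anti-EGFR antibody binding compounds printed on slides; score combines fluorescence near 667 nm and signal to noise of each spot.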 To be noted: small-molecule microarray, higher = more signal.

Sequence of Neurogenic locus notch homolog protein 2 (Homo sapiens) (Q04721 whole entry, looked up, canonical isoform): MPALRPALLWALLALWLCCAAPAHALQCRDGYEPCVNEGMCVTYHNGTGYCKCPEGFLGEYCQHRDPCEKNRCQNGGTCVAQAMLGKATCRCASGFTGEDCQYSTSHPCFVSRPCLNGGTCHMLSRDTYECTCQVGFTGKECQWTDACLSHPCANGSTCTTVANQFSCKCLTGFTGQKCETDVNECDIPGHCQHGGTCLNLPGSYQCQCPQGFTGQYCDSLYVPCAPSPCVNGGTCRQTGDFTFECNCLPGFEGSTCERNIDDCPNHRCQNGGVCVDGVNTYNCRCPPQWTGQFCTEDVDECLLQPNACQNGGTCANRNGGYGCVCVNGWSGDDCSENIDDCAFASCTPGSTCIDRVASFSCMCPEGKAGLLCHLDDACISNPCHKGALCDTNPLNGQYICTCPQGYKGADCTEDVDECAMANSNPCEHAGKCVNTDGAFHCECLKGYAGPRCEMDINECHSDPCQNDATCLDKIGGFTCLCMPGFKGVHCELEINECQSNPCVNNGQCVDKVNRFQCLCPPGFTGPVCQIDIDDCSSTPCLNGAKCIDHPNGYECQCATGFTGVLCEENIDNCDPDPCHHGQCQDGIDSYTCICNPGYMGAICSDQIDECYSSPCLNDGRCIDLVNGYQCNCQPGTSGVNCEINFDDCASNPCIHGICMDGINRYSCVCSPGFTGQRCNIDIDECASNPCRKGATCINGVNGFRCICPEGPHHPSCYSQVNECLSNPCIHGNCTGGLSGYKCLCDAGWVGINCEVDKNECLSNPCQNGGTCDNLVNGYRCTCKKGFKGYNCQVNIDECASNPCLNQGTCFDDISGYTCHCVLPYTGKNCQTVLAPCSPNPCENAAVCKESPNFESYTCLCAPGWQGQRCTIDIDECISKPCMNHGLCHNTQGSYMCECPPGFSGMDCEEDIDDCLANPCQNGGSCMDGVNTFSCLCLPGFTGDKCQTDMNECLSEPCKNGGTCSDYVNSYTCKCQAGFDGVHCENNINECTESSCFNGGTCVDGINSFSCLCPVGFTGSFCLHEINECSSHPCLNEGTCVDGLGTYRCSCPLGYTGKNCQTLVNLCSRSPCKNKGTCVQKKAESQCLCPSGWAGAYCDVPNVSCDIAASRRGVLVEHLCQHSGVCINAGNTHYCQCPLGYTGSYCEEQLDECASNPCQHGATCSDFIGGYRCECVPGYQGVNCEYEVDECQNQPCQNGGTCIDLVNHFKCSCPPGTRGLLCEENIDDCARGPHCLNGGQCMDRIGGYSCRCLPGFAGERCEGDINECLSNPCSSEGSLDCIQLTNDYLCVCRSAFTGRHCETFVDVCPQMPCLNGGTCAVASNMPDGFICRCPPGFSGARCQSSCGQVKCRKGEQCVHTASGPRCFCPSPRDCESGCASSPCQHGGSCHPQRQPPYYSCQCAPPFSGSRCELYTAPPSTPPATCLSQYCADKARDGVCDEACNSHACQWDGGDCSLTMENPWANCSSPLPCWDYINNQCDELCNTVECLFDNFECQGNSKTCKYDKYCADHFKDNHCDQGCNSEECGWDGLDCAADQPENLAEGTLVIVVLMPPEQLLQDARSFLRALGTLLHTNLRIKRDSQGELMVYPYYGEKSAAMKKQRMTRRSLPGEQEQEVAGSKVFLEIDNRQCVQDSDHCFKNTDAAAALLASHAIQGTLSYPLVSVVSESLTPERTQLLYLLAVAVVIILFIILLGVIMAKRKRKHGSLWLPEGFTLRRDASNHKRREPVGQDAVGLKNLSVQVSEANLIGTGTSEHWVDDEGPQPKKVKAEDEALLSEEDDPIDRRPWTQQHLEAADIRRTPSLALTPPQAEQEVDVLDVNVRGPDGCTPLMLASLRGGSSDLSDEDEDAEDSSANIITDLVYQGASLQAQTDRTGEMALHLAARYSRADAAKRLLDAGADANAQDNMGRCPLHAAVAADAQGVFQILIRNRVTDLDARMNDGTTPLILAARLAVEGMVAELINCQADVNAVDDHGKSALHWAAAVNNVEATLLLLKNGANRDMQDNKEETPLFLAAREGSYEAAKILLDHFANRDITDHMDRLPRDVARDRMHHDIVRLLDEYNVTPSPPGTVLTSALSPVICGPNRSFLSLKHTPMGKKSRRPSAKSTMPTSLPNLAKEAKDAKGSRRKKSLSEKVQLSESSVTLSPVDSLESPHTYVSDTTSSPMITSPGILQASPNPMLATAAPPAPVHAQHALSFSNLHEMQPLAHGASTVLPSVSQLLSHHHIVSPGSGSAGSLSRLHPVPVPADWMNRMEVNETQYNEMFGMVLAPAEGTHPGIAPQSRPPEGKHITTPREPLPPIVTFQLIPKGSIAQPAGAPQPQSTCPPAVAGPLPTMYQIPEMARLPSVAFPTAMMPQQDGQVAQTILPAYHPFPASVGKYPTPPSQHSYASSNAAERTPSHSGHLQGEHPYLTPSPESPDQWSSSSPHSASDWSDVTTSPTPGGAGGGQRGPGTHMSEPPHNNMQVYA

Consider `COC(=O)[C@]1(CCS(=O)(=O)c2ccccc2)N=C(c2ccc(OCCCO)cc2)O[C@@H]1c1ccccc1CN=[N+]=[N-]`, for which the composite z-score in assay [1] was 0.0312; in assay [2], 0.419; in [3], 0.0794; in assay [4], 0.169; in assay [5], 1.12; in [6], 0.959. Besides, the composite z-score in assay [7] is 1.35; in assay [9] it was 0.284; in assay [10], -0.346; in assay [11] it was 1.54; in [15] it was 3.09; in assay [17] it was 0.0956. Also, the figures for the composite z-score in [18], in assay [19] and in assay [20] were 0.839, 0.941 and -0.0972, respectively. Further, the z-score in assay [8] was -1.96 (inactive); in assay [12], 1.6 (inactive); in assay [13] it was 1.13 (inactive); in assay [14], 37 (active); in assay [16] it was -0.33 (inactive).
With `CC(C)CN1C(=O)[C@@]2(c3ccc([N+](=O)[O-])cc3)CC(=O)N(CC34CC5CC(CC(C5)C3)C4)[C@@H]2c2ccc(CO)cc21`, the composite z-score in [1] was 0.311; in [2], -1.76; in assay [3], -0.186; in assay [4], -0.34; in assay [5], -0.602; in assay [6] it was 0.251. For the same molecule, the composite z-score in assay [7] was -0.594; in [9], 0.0959; in assay [10] it was -0.0994; in [11], -0.297; in [15], 0.295; in assay [17] it was -0.239. The composite z-score in assay [18] was -1.21; in assay [19], -0.506; in assay [20] it was -0.256. The z-score in [8] was 0.0918 (inactive); in assay [12] it was 0.275 (inactive); in assay [13] it was 0.0569 (inactive); in assay [14], -1.32 (inactive); in assay [16], -1.55 (inactive).
As for `CN(C)C(=O)[C@@]1(Cc2ccccc2N=[N+]=[N-])COC(c2ccc(OCCCO)cc2)=N1`, the composite z-score in assay [1] is 0.541; in [2] it was 0.33; in assay [3] it was 0.0493; in assay [4], 1.02; in assay [5], 0.687; in assay [6], 1.05. For the same molecule, the composite z-score in assay [7] was 1.33; in assay [9] it was 0.495; in assay [10] it was 0.0349; in assay [11], 1.37; in assay [15] it was 3.33; in assay [17], 0.072. The composite z-score in assay [18] came to 0.577; in assay [19], 0.481; in assay [20] it was 0.553. Also, the z-score is -0.927 (inactive) in assay [8]; -1.85 (inactive) in assay [12]; -7.64 (inactive) in assay [13]; 0.337 (inactive) in [14]; 1.84 (inactive) in assay [16].
Consider `CC(C)C(O)C1C=CC2C(=O)N(C)C(=O)C2N1N(c1ccccc1)c1ccccc1` (stereo not given), for which the composite z-score in assay [1] is 0.626; in assay [2] it was -0.312; in assay [3] it was -0.0613; in [4] it was -0.577; in assay [5], 0.461; in assay [6] it was 0.371. Besides, the composite z-score in assay [7] is -0.142; in [9], 0.272; in assay [10], 0.0139; in [11], -2.15; in assay [15], 2.17; in [17] it was 0.0443. Further, the composite z-score in assay [18] is -0.306; in [19] it was -0.853; in [20], 0.102. Also, the z-score in [8] is -0.165 (inactive); in assay [12] it was 1.01 (inactive); in [13], 1.55 (inactive); in assay [14], 1.5 (inactive); in assay [16], -0.573 (inactive).
Turning to `C=CC[C@@H](OC(=O)Nc1ccc(OC)cc1)c1ccc(OCCO)cc1`, the composite z-score in assay [1] is 0.767; in [2], -1.54; in assay [3] it was -0.131; in assay [4] it was -0.805; in assay [5] it was -2.39; in assay [6], -0.682. In addition, the composite z-score is 0.0481 in [7]; -1.25 in assay [9]; 0.0722 in assay [10]; -0.424 in assay [11]; -0.0818 in [15]; -0.0304 in assay [17]. The composite z-score in assay [18] is -0.929; in assay [19], -0.801; in assay [20], -0.338. Also, the z-score was 5.78 (inactive) in assay [8]; -0.348 (inactive) in assay [12]; -3.59 (inactive) in assay [13]; 0.126 (inactive) in [14]; 0.743 (inactive) in assay [16].
Take `COc1cc2c(cc1O)C(C)N(Cc1cc3c(cc1Br)OCO3)CC2` (stereo not given): the composite z-score is 0.731 in assay [1]; -0.192 in assay [2]; -0.0951 in [3]; 0.0663 in [4]; 0.511 in [5]; 0.53 in assay [6]. The composite z-score in assay [7] is 1.5; in [9], -0.175; in [10], 0.0749; in assay [11], -0.285; in assay [15], 0.169; in assay [17], 0. Also, the composite z-score in assay [18] was -1.03; in assay [19], -0.53; in assay [20], -0.0594. Further, the z-score in assay [8] is 0.0288 (inactive); in assay [12] it was 0.406 (inactive); in [13], -10.1 (active); in [14], -1.35 (inactive); in assay [16], -0.471 (inactive).
Consider `CN1C(=O)C2C=CC(C(O)Cc3ccccc3)N(N(c3ccccc3)c3ccccc3)C2C1=O` (stereo not given), for which the composite z-score in assay [1] was 0.135; in assay [2] it was 0.147; in assay [3], 0.0295; in assay [4], 0.837; in assay [5], 0.602; in assay [6], 0.503. The composite z-score in assay [7] was 1.11; in assay [9], 0.654; in assay [10], 0.107; in [11] it was 0.795; in [15], 2.22; in assay [17], 0.107. For the same molecule, the composite z-score in assay [18] was 0.218; in [19], 0.839; in [20], -0.137. In addition, the z-score in [8] is 0.357 (inactive); in assay [12], -0.179 (inactive); in assay [13], 0.759 (inactive); in assay [14] it was 1.11 (inactive); in [16] it was -1.39 (inactive).
With `COCC(=C=CC[C@H](O)c1ccc(OCCO)cc1)C[C@H](O)COCc1ccccc1`, the composite z-score was -0.41 in assay [1]; 0.0477 in assay [2]; -0.0762 in [3]; 0.477 in [4]; 0.189 in [5]; 0.586 in assay [6]. In addition, the composite z-score in assay [7] was 1.03; in assay [9], 0.163; in assay [10], 0.0505; in assay [11], 1.51; in [15], 1.64; in [17], -0.298. Besides, the figures for the composite z-score in [18], in assay [19] and in assay [20] were 1.4, 0.573 and -0.02, respectively. The z-score in [8] was 0.723 (inactive); in assay [12], -1.49 (inactive); in assay [13] it was -1.44 (inactive); in assay [14], -0.885 (inactive); in assay [16], 0.825 (inactive).
Regarding `CO[C@H]1O[C@H](CO)[C@@H](OC(=O)Nc2ccc(C(F)(F)F)cc2)[C@H](OC(=O)Nc2ccc3c(c2)OCO3)[C@H]1OC(=O)Nc1ccc2c(c1)OCO2`, the composite z-score worked out at 0.303 in assay [1]; 1.15 in assay [2]; 0.0557 in [3]; 0.794 in assay [4]; 1.41 in assay [5]; 1.6 in [6]. Further, the composite z-score in assay [7] worked out at 1.3; in assay [9], 0.557; in assay [10], 0.176; in assay [11], 1.54; in assay [15], 3.03; in assay [17], 0.0631. Moreover, the composite z-score amounted to 0.293 in assay [18], 1.11 in assay [19] and 0.104 in [20]. The z-score in [8] is 6.45 (inactive); in assay [12] it was 0.724 (inactive); in assay [13] it was 0.908 (inactive); in assay [14] it was 14.9 (active); in assay [16], -0.298 (inactive).
In the case of `O=C(O)[C@H](Cc1ccccc1)n1cc(-c2ccccn2)nn1`, the composite z-score is -0.158 in assay [1]; -0.258 in assay [2]; -0.149 in assay [3]; 0.306 in assay [4]; 0.377 in assay [5]; 0.286 in assay [6]. Also, the composite z-score was 1.07 in assay [7]; 0.321 in [9]; -0.0672 in assay [10]; 0.427 in assay [11]; 0.524 in [15]; -0.103 in assay [17]. Moreover, the composite z-score in [18] is 0.665; in assay [19], 0.596; in assay [20], -0.042. In addition, the z-score in assay [8] is 1.24 (inactive); in assay [12], 0.445 (inactive); in assay [13], 1.25 (inactive); in [14] it was -0.609 (inactive); in [16], -0.631 (inactive).
